Bioassay records (PubChem BioAssay)
USP8 block = inhibitors of human USP8 deubiquitinase; 47,000 compounds, 4.2% hits; P40818; inhibition, % at 20 µM; AID 1645853; purified USP8, Ub-rhodamine cleavage fluorescence, 30 min
USP17 inh = inhibitors of human USP17 deubiquitinase; A8MUK1; purified USP17, Ub-rhodamine cleavage fluorescence, 3 h; inhibition, % at 50 µM; 47,000 compounds, 6.5% hits
USP10 block = inhibitors of human USP10 deubiquitinase | Q14694 | purified USP10, Ub-rhodamine fluorescence, 60 min | inhibition, % at 20 µM | 47,000 compounds, 1.1% hits | AID 1645856
USP28 inh = human USP28 deubiquitinase inhibition; Q96RU2; purified USP28, Ub-rhodamine cleavage fluorescence, 30 min; inhibition, % at 25 µM; 47,000 compounds, 3% hits
Target sequence (Q96RU2 whole entry, looked up): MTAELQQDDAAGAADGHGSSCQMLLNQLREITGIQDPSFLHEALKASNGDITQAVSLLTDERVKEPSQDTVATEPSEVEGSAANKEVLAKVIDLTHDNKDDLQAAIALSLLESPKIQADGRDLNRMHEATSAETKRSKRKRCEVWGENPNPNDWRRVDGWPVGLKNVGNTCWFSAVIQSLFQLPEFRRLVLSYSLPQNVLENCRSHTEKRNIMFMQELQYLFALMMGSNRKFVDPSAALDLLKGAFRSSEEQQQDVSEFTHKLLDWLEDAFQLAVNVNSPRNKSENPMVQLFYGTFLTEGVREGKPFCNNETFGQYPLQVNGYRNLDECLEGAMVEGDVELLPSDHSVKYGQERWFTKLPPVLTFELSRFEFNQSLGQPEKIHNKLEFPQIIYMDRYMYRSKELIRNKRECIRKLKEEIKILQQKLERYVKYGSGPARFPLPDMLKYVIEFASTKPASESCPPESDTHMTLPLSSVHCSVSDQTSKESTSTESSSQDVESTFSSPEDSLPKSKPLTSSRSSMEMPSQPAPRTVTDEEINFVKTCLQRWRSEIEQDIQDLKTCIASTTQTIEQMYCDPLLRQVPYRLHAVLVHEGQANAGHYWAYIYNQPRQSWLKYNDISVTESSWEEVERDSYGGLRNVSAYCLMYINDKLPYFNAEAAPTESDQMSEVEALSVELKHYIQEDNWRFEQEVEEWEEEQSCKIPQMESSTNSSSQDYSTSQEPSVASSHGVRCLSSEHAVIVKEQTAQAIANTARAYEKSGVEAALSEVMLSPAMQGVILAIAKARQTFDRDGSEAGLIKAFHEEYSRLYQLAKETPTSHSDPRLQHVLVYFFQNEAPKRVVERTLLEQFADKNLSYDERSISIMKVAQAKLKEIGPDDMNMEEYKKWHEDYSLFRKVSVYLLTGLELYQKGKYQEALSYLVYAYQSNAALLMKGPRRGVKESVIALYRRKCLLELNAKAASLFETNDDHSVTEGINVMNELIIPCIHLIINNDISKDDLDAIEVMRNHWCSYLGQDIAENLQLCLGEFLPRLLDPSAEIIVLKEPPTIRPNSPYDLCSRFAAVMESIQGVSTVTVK
USP30 block = blocks human USP30 ubiquitin-rhodamine cleavage. Q70CQ3. purified USP30, Ub-rhodamine cleavage fluorescence. inhibition, % at 25 µM. 47,000 compounds, 5.3% hits. AID 1645860
The depositor's hits bear a star; i = inactive; . = no result given. Compounds with a hit are over-represented: about 14% of the library has one in this group of screens. Rule as the data show it: active = inhibition above about 30%; inactive = the rest.

SMILES | USP8 block | USP17 inh | USP10 block | USP28 inh | USP30 block
N#Cc1cccc(NC(=O)Cn2cccc2-c2nc(-c3ccccc3)no2)c1 | 31* | 31* | 18 | 17 | 13
Cc1ccc(C(=O)N2CCc3cc(-c4csc(NC(=O)Cn5nnc6ccccc65)n4)ccc32)cc1 | 57* | 43* | 14 | 23 | 8
COc1cccc(NC(=O)c2nnn(-c3ccccc3)c2C(C)C)c1 | 16 | 11 | 6 | 27 | 12
COc1ccc(-c2cc(C(F)F)n3ncc(C(=O)Nc4ccc5c(c4)OCCO5)c3n2)cc1 | 4 | 11 | 3 | 5 | 56*
Cc1noc(NS(=O)(=O)c2ccc(NC(=O)CSc3ccc4ccccc4c3)cc2)c1C | 68* | 52* | 28 | 36* | 11
CC1(C)C[C@@H](O)[C@]2(C)CC[C@]3(C)C(=CCC4[C@@]5(C)CC[C@H](O)[C@](C)(CO)[C@@H]5CC[C@]43C)[C@@H]2C1 (some centres undefined) | 3 | 53* | 5 | 4 | 43*
COc1ccc2nc(-c3cccc(NC(=O)C4CCCC4)c3)cn2n1 | -1 | 29 | 3 | 0 | 2
COc1c2n(c3ccccc13)[C@@]1(O)C(=O)N(C)C(=O)[C@@]1(O)c1c-2n(C)c2ccc(Cl)cc12 | -17 | 59* | 25 | 42* | -64
Cc1cccc(-n2nc(C)c3c2NC(=O)CC3C(=O)c2cc3ccccc3o2)c1C (centres undefined) | -17 | -14 | -1 | 14 | -3
Cc1ccc2nc(CCc3ccc(NS(=O)(=O)c4cc(F)ccc4F)cc3)[nH]c2c1 | -4 | -8 | 5 | 25 | -5
COc1ccc(CC(=O)N(Cc2nc3nc(C)cc(C)n3n2)c2ccccc2OC)cc1 | -1 | -1 | -3 | 1 | 0
CC(=O)Nc1ccc(-c2nc(Cn3cc(C)cn3)c(C)o2)cc1 | 9 | -9 | -2 | 33* | -40
CCOc1ccc(/C=C/C(=O)Nc2nnc(C)s2)cc1 | 24 | 31* | 8 | -8 | -65
COCc1ccc(C(=O)N2CCC[C@H]2[C@H](O)c2nc3ccccc3s2)o1 | -73 | -23 | -4 | -15 | -41
O=[N+]([O-])c1ccc(N2CCc3nc(-c4ccccn4)ncc3C2)cc1 | -263 | 70* | 6 | 8 | 77*
O=c1[nH]c(C2CCN(S(=O)(=O)c3ccc(S(=O)(=O)NC4CC4)cc3)CC2)nc2c1nnn2Cc1ccc(F)cc1 | -1 | . | 21 | 21 | 42*
CCN1CCc2nc(NC(=O)CCCOc3ccc(C(C)=O)cc3)sc2C1 | -23 | 44* | -5 | 13 | 36*
CCCSc1nc(SCC(=O)NC(C)Cc2ccccc2)c2c3c(sc2n1)COC(C)(C)C3 (centres undefined) | 2 | 6 | 0 | 7 | 10
CCN1CCN(C(=O)c2cc3c(=O)n4cccc(C)c4nc3n2Cc2ccccc2)CC1 | 1 | -15 | -4 | 4 | -12
Cc1ccccc1-c1ccc(-n2cncc2C(=O)NC2C[C@@H]3CC[C@H]2C3)cc1 (some centres undefined) | -12 | -5 | 7 | 2 | -4
Cc1c(C(=O)NCc2cccc(Br)c2)oc2c1-c1[nH]ncc1CC2 | 84* | 62* | -3 | 7 | -29
CCc1cccc(NC(=O)Cn2cccc(S(=O)(=O)N3CCCC3)c2=O)c1 | -27 | -12 | -7 | -18 | -52
O=C(CCn1c(=O)c2ccccc2n(Cc2ccccc2F)c1=O)NCCc1ccccc1 | 7 | 0 | 4 | -9 | 0
CCc1ccc(S(=O)(=O)Nc2ccc(-c3nnc(-c4ccccc4)o3)cc2)cc1 | 32* | 27 | 47* | 33* | 32*
COc1cc2c(cc1OC)CN(c1ncnc3scc(-c4ccccc4)c13)CC2 | 37* | -42 | -9 | 1 | -28
SMILES | USP8 block | USP17 inh | USP10 block | USP28 inh | USP30 block
COc1ccc(-c2ocnc2C(=O)Nc2ccc(C)c(F)c2)cc1 | -2 | -2 | 2 | . | .
COc1ccc(NC(=O)Cn2cc(C(=O)c3ccc(F)cc3)c(=O)c3cc(C)ccc32)cc1 | 23 | 75* | 41* | 14 | 32*
Cc1ccc(C(=O)c2cn(CC(=O)Nc3ccc(Cl)cc3)c3ccc(F)cc3c2=O)cc1 | 60* | -26 | 15 | -60 | -219
Cn1c(=O)[nH]c2c(C(=O)N3CCN(C4CCCCC4)CC3)snc2c1=O | -4 | -8 | -4 | 3 | -10
COc1ccccc1C(=O)Nc1c(C)ccc2nsnc12 | -8 | 5 | 1 | -5 | -2
CC(NC(c1ccccc1)c1ccccc1)C(=O)Nc1ccccc1 (centres undefined) | 10 | 15 | 3 | 8 | 25
Cc1nn(CC(=O)c2ccc3c(c2)NC(=O)CO3)c(C)c1[N+](=O)[O-] | -45 | 15 | 1 | 32* | -7
Cc1c(-c2ccc(C#N)cc2)oc2ccc(Br)cc2c1=O | 5 | 70* | 3 | 0 | -4
Cc1ccc(Nc2nc(Nc3ccc(F)cc3)nc3nccnc23)cc1C | -335 | -123 | -4 | -228 | i
COc1ccccc1C(=O)Nc1ccc(Cc2ccncc2)cc1 | 2 | 9 | 1 | 35* | 30
Cn1c(=O)n(Cc2ccccn2)c(=O)c2cnc(-c3ccc(Cl)cc3)nc21 | -16 | -1 | -5 | -3 | -16
O=C(Cn1c(=O)n(-c2ccccc2)c2ncccc21)N1CCN(c2ccccn2)CC1 | 11 | 0 | 1 | -5 | 8
Cc1cc(C)n2cc(CN3CCN(c4ccc(C(F)(F)F)cc4[N+](=O)[O-])CC3)nc2n1 | -102 | -20 | 0 | 1 | 17
Fc1ccc(Nc2ncnc(-n3cccc3)n2)cc1 | 8 | -4 | 3 | -13 | 0
C=C[C@]1(C)C[C@@H](OC(=O)CO)[C@]2(C)C3C(=O)CCC3(CC[C@@H]2C)[C@@H](C)[C@@H]1O (some centres undefined) | 0 | -14 | 4 | -13 | -10
CCCOc1ccc(CNC(=O)C2CCN(c3ccncc3)CC2)cc1 | -14 | -6 | 2 | 35* | -6
O=C(NCc1ccccc1Cl)C1CCCN(c2nc3ccsc3c(=O)s2)C1 (centres undefined) | 0 | 55* | 20 | 0 | -36
CC1(C2CCN(c3cccc(F)c3C#N)CC2)NC(=O)NC1=O (centres undefined) | 0 | 11 | 0 | 15 | 32*
O=C(CCC1CCCCC1)Nc1ccc2c3c(cccc13)C(=O)NC2=O | -203 | -150 | -9 | -249 | i
O=S(=O)(Nc1ccccc1Cc1ccccc1)c1ccc(Cl)cc1 | 15 | 27 | 27 | 27 | 31*
Cc1ccnc(NC(=O)c2ccn(COc3ccccc3Cl)n2)c1 | -34 | 18 | 3 | 16 | 32*
O=C(Nc1ccc(F)cc1)Nc1ccccc1OCc1cc(=O)n2ccccc2n1 | 43* | 41* | 25 | 31* | 46*
CCC(C)(C)C1CCC2(CC1)N=C(N)Nc1nc3ccccc3n12 (centres undefined) | 4 | 11 | 2 | 29 | 69*
CCc1nc(-c2cccc(NC(=O)c3ccc(C#N)cc3F)c2)no1 | 12 | 43* | 2 | 51* | 24
O=C(Nc1ccc(OC(F)(F)F)cc1)C(=O)c1cn(CC(=O)N2CCCCC2)c2ccccc12 | -13 | -32 | -5 | -17 | -74
